Measured values from PubChem BioAssay.
Results with a measured potency or affinity are listed apart. Records with an inconclusive call do not appear. Active and inactive are the calls of the source. Unless noted, how the calls were made is not given here.

Tests used:
[1] = RMG-1 ovarian cancer cell viability loss – cherry-pick, dose response (AID 687029;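 active means signal drop whose fitted half-maximal concentration is at most twice the top valid dose, in every test run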;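 further: cells exposed to compound for 96 hours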)
[2] = IOSE-T80 viability loss, PAX8-independent line – cell-based, cherry-pick, selectivity assay for PAX8 inhibitor project, dose response (AID 687032;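 active means fitted half-maximal concentration for viability loss no higher than twice the top valid dose, in every repeat run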;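 further: cells exposed to compound for 96 h before reading; 0% = neutral control wells and -100% = 2 µM mitoxantrone kill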)
[3] = CMV-driven luciferase expression suppression in HEK293 – cell-based, luminescence, dry powder, counter-screen for Pax8 inhibitor project, dose response (AID 743020;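 active means signal-lowering compounds whose fitted half-maximal concentration is at or below twice the top tested dose in every run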;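 further: HEK293 cells stably expressing the CMV luciferase reporter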)
[4] = IGROV1 cell killing – plate reader, dry powder samples, PAX8 inhibitor project, dose response (AID 743043);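 further: more negative means fewer viable cells or more cytotoxicity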
[5] = toxicity toward immortalized ovarian surface epithelium – cell-based, plate reader, dry powder samples, cytotoxicity control for PAX8 inhibitor project, dose response (AID 743045);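 further: 0% = neutral control median and -100% = positive control median; more negative values mean more cell killing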
[6] = A2780 cell killing – plate reader, dry powder samples, cytotoxicity control, dose response (AID 743046);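 further: 0% = neutral control wells and -100% = cytotoxic reference compound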
[7] = OVCAR8 cell viability loss – plate reader, dry powder samples, PAX8 project, dose response (AID 743197)
[8] = general cell-killing toxicity readout – plate reader, dry powder samples, cytotoxicity control for PAX8 inhibitor project, dose response (AID 743021)
[9] = toxicity toward HepG2 liver cells – cell-based, plate reader, cherry-pick, antagonist series, cytotoxicity control, dose response (AID 743416);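 further: 0% = neutral control wells and -100% = positive control wells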
[10] = OVCAR-3 cell viability loss – plate reader, dry powder samples, PAX8 inhibitor project, dose response (AID 743044); settings: max activity: at 35 µM, active compounds read low unless noted

COc1ccc(S(=O)(=O)Nc2ccc3c(c2)CC(=O)N([C@@H](C)CO)C[C@H](C)[C@@H](CN(C)Cc2ccc(C(F)(F)F)cc2)O3)cc1
inactive: outcome [1] | outcome [2] | outcome [3] | outcome [4] | outcome [5] | outcome [6] | outcome [7]

COc1cccc(C#Cc2ccc([C@H]3[C@@H](CO)N(C(=O)C4CCCC4)[C@H]3C#N)cc2)c1
inactive: outcome [1] | outcome [2] | outcome [3] | outcome [8] | outcome [6] | outcome [7]

COc1ccc(-c2csc3ncnc(Sc4nnnn4C)c23)cc1
inactive: outcome [1] | outcome [2] | outcome [3] | outcome [8] | outcome [9]

O=C(C[C@@H]1CC[C@H]2[C@@H](COC[C@@H](O)CN2Cc2cccc(F)c2)O1)NCC1CCCCC1
inactive: outcome [1] | outcome [2] | outcome [3] | outcome [4] | max activity [10] 45.7% [at 8 µM, active compounds read low] | outcome [5] | outcome [6] | outcome [7]

O=C(Nc1ccccc1)N1CCCCN2[C@H](CO)[C@H](c3ccc(C#Cc4ccccc4)cc3)[C@H]2C1
inactive: outcome [1] | outcome [2] | outcome [3] | outcome [4] | outcome [5] | outcome [6] | outcome [7]

O=C(Nc1ccc(F)cc1)N1C[C@@H]2N[C@H](C1)C2c1ccc(/C=C/c2ccccc2)cc1 (stereo partly drawn)
inactive: outcome [1] | outcome [2] | outcome [3] | outcome [4] | max activity [10] -17.6% | outcome [5] | outcome [6]

CCCC#Cc1ccc([C@@H]2[C@@H](C#N)N(S(=O)(=O)c3cccc(F)c3)[C@H]2CO)cc1
inactive: outcome [1] | outcome [2] | outcome [3] | outcome [4] | max activity [10] -20.5% [at 0.5 µM, active compounds read low] | outcome [5] | outcome [6]

COc1cccc(C#Cc2ccc([C@@H]3[C@H](C#N)N(C(=O)c4ccccn4)[C@H]3CO)cc2)c1
inactive: outcome [1] | outcome [2] | outcome [3] | outcome [4] | max activity [10] 39.4% | outcome [5]

COc1ccc(CN(C)C[C@@H]2OCCCC[C@H](C)Oc3ccc(NS(=O)(=O)c4ccc(C)cc4)cc3C(=O)N([C@H](C)CO)C[C@H]2C)cc1
inactive: outcome [1] | outcome [2] | outcome [3] | outcome [4] | max activity [10] -36% | outcome [5] | outcome [6]

Cc1ccc(S(=O)(=O)N(C)C[C@H]2Oc3ccc(NS(=O)(=O)c4ccc(F)cc4)cc3CC(=O)N([C@H](C)CO)C[C@H]2C)cc1
inactive: outcome [1] | outcome [2] | outcome [3] | outcome [4] | max activity [10] 12.5% [at 2.1 µM, active compounds read low] | outcome [5] | outcome [6] | outcome [7]

C[C@@H]1CN([C@H](C)CO)C(=O)c2cc(NC(=O)Nc3ccc(C(F)(F)F)cc3)ccc2O[C@@H](C)CCCCO[C@@H]1CN(C)C(=O)NC1CCCCC1
inactive: outcome [1] | outcome [2] | outcome [3] | outcome [4] | outcome [5] | outcome [6] | outcome [7]

C[C@@H]1CCCCO[C@H](CN(C)C(=O)NC2CCCCC2)[C@H](C)CN([C@@H](C)CO)C(=O)c2cc(NS(=O)(=O)c3ccc(Cl)cc3)ccc2O1
inactive: outcome [1] | outcome [2] | outcome [3] | outcome [4] | max activity [10] -10.9% [at 0.26 µM, active compounds read low] | outcome [5] | outcome [6] | outcome [7]

Cc1cccc(-c2ccc([C@H]3[C@H]4CN(S(=O)(=O)c5cccc(C)c5)CCCCN4[C@H]3CO)cc2)c1
inactive: outcome [1] | outcome [2] | outcome [3] | outcome [4] | outcome [5] | outcome [6]

C[C@H](CO)N1C[C@H](C)[C@@H](CN(C)C(=O)Cc2ccccc2)OCCCC[C@H](C)Oc2ccc(NC(=O)Nc3ccc(C(F)(F)F)cc3)cc2C1=O
inactive: outcome [1] | outcome [2] | outcome [3] | outcome [4] | max activity [10] 1.93% [at 8 µM, active compounds read low] | outcome [5] | outcome [6]

C[C@H](CO)N1C[C@H](C)[C@@H](CN(C)Cc2ccc(-c3ccccc3)cc2)Oc2ccc(NC(=O)C3CC3)cc2CC1=O
inactive: outcome [1] | outcome [2] | outcome [3] | outcome [4] | max activity [10] 42.3% [at 2.1 µM, active compounds read low] | outcome [5] | outcome [6] | outcome [7]

COc1cccc(C#Cc2ccc([C@H]3[C@@H](C#N)N(C(=O)c4ccccn4)[C@@H]3CO)cc2)c1
inactive: outcome [1] | outcome [2] | outcome [3] | outcome [4] | max activity [10] -22.5% [at 0.26 µM, active compounds read low] | outcome [5] | outcome [7]

COc1ccc(NC(=O)Nc2ccc3c(c2)C(=O)N([C@@H](C)CO)C[C@@H](C)[C@H](CN(C)Cc2ccc(C(F)(F)F)cc2)O3)cc1
inactive: outcome [1] | outcome [2] | outcome [3] | outcome [4] | max activity [10] 30.5% [at 30 µM, active compounds read low] | outcome [5] | outcome [6] | outcome [7]

C[C@@H]1CN([C@H](C)CO)C(=O)c2cc(NC(=O)Nc3ccc(C(F)(F)F)cc3)ccc2O[C@@H](C)CCCCO[C@@H]1CN(C)Cc1ccncc1
inactive: outcome [1] | outcome [2] | outcome [3] | outcome [8] | outcome [7]

C[C@H](CO)N1C[C@H](C)[C@H](CN(C)Cc2ccccc2)OCCCC[C@H](C)Oc2ccc(NC(=O)Nc3ccc(C(F)(F)F)cc3)cc2C1=O
inactive: outcome [1] | outcome [2] | outcome [3] | outcome [8] | outcome [7]

N#C[C@@H]1[C@H](c2ccc(-c3ccccc3F)cc2)[C@@H](CO)N1C(=O)Cc1ccccc1
inactive: outcome [1] | outcome [2] | outcome [3] | outcome [8] | outcome [6] | outcome [7]

N#C[C@H]1[C@@H](c2ccc(C#Cc3ccccc3F)cc2)[C@@H](CO)N1C(=O)C1CCCCC1
inactive: outcome [1] | outcome [2] | outcome [3] | outcome [4] | outcome [5] | outcome [7]

C[C@@H]1CCCCO[C@@H](CN(C)C(=O)c2ccccc2)[C@@H](C)CN([C@@H](C)CO)C(=O)c2cc(NC(=O)Nc3ccc(C(F)(F)F)cc3)ccc2O1
inactive: outcome [1] | outcome [2] | outcome [3] | outcome [4] | outcome [5] | outcome [6]

CCCC#Cc1ccc([C@@H]2[C@H](C#N)N(S(=O)(=O)c3cccc(F)c3)[C@H]2CO)cc1
inactive: outcome [1] | outcome [2] | outcome [3] | outcome [4] | outcome [5] | outcome [7]

Cn1nnnc1Sc1ncnc2scc(-c3ccc4c(c3)OCO4)c12
inactive: outcome [1] | outcome [2] | outcome [3] | outcome [8] | outcome [9]

N#C[C@H]1[C@@H](c2ccc(C#CC3CCCCC3)cc2)[C@@H](CO)N1S(=O)(=O)c1ccccc1
inactive: outcome [1] | outcome [2] | outcome [3] | outcome [4] | outcome [5] | outcome [6] | outcome [7]

CN(C)CC(=O)N1CCCCN2[C@H](CO)[C@H](c3ccc(/C=C/c4ccccc4)cc3)[C@H]2C1
inactive: outcome [1] | outcome [2] | outcome [3] | outcome [4] | outcome [5] | outcome [6]

COc1ccccc1C#Cc1ccc2c(c1)O[C@@H](CN(C)Cc1cccnc1)[C@H](C)CN([C@H](C)CO)S2(=O)=O
inactive: outcome [1] | outcome [2] | outcome [3] | outcome [4] | max activity [10] 17.1% | outcome [5] | outcome [6]

COc1ccc(NC(=O)Nc2ccc3c(c2)C(=O)N([C@H](C)CO)C[C@@H](C)[C@H](CN(C)Cc2ccc(C(F)(F)F)cc2)OCCCC[C@H](C)O3)cc1
inactive: outcome [1] | outcome [2] | outcome [3] | outcome [5] | outcome [6]

C[C@@H]1CN([C@@H](C)CO)C(=O)Cc2cc(NS(=O)(=O)c3ccc(Cl)cc3)ccc2O[C@@H]1CN(C)CC1CCCCC1
inactive: outcome [1] | outcome [2] | outcome [3] | outcome [5] | outcome [6] | outcome [7]

O=C1CN(S(=O)(=O)Cc2ccccc2)C[C@@H]2[C@@H](c3ccc(C#Cc4ccc(F)cc4)cc3)[C@@H](CO)N12
inactive: outcome [1] | outcome [2] | outcome [3] | max activity [10] -59.7% [at 16 µM, active compounds read low] | outcome [5] | outcome [6]

Cc1ccc(-c2ccc(C3[C@@H]4CN(C(=O)Nc5ccc(C(F)(F)F)cc5)C[C@H]3N4)cc2)cc1 (stereo partly drawn)
inactive: outcome [1] | outcome [2] | outcome [3] | outcome [4] | outcome [6]

N#C[C@H]1[C@@H](c2ccc(C#Cc3ccc(F)cc3)cc2)[C@H](CO)N1C(=O)C1CCCC1
inactive: outcome [1] | outcome [2] | outcome [3] | outcome [5]

C[C@@H]1CN([C@H](C)CO)C(=O)c2cc(NC(=O)Nc3ccc(C(F)(F)F)cc3)ccc2O[C@@H](C)CCCCO[C@@H]1CN(C)Cc1ccccc1
inactive: outcome [1] | outcome [2] | outcome [3] | outcome [5]

COc1ccc(NC(=O)N2CC(=O)N3[C@@H](CO)[C@@H](c4ccc(/C=C/c5ccccc5)cc4)[C@@H]3C2)cc1
inactive: outcome [1] | outcome [2] | outcome [3] | max activity [10] 30.3% [at 16 µM, active compounds read low] | outcome [5] | outcome [6]

Fc1cccc(CN2C[C@@H]3N[C@H](C2)[C@@H]3c2ccc(-c3cccc(F)c3)cc2)c1
inactive: outcome [1] | outcome [2] | outcome [3] | outcome [4] | outcome [6]

COc1ccc(NC(=O)N2CC(=O)N3[C@H](C2)[C@H](c2ccc(/C=C/c4ccccc4)cc2)[C@@H]3CO)cc1
inactive: outcome [1] | outcome [2] | outcome [3] | outcome [5] | outcome [7]

COc1ccccc1NC(=O)N1CCCCN2[C@H](CO)[C@H](c3ccc(-c4cccc(C)c4)cc3)[C@H]2C1
inactive: outcome [1] | outcome [2] | outcome [3] | outcome [5] | outcome [6] | outcome [7]

O=C(Nc1ccc(F)cc1)N1C[C@@H]2N[C@H](C1)C2c1ccc(-c2ccccc2F)cc1 (stereo partly drawn)
inactive: outcome [1] | outcome [2] | outcome [3] | outcome [5] | outcome [6]

Cc1ccccc1-c1ccc(C2[C@@H]3CN(C(=O)Nc4cccc(F)c4)C[C@H]2N3)cc1 (stereo partly drawn)
inactive: outcome [1] | outcome [2] | outcome [3] | outcome [5] | outcome [6] | outcome [7]

C[C@H](CO)N1C[C@H](C)[C@@H](CN(C)Cc2ccc(-c3ccccc3)cc2)Oc2ccc(NS(=O)(=O)c3ccccc3)cc2CC1=O
inactive: outcome [1] | outcome [2] | outcome [3] | max activity [10] 6.95% | outcome [5] | outcome [7]

COc1ccc(-c2ccc(C3[C@@H]4CN(Cc5cc(OC)cc(OC)c5)C[C@H]3N4)cc2)cc1 (stereo partly drawn)
inactive: outcome [1] | outcome [2] | outcome [3] | max activity [10] -15.8% [at 16 µM, active compounds read low] | activity change, negative = cytotoxicity [5] 6.64% [at 8 µM] | outcome [6]
